# In PubChem BioAssay (EPA / NIEHS):
# Activity calls are given as the source filed them. Rule for the calls: active = hit-call score of the fitted dose curve at least 0.9, where 1 is the maximum; inactive = score below 0.9.
# Assay: APR_HepG2_MicrotubuleCSK_1hr: Apredica 1-hour HepG2 Assay for Microtubule CSK Stabilty (AID 2282669)
# Details: HepG2 microtubule cytoskeleton imaging, actives raise or lower the signal
# Protocol: APR_HepG2_1hr is a cell-based, multiplexed-readout assay that uses HepG2, a human liver cell line, with measurements taken at 1 hour after chemical dosing in a 384-well plate.APR_HepG2_MicrotubuleCSK_1hr is one of 10 assay component(s) measured or calculated from the APR_HepG2_1hr assay. It is designed to make measurements of protein conformation, a form of conformation reporter, as detected with fluorescence intensity signals by HCS Fluorescent Imaging technology.Data from the assay component APR_HepG2_MicrotubuleCSK_1hr was analyzed into 1 assay endpoint. This assay endpoint, APR_HepG2_MicrotubuleCSK_1hr, was analyzed with bidirectional fitting relative to DMSO as the negative control and baseline of activity. Using a type of conformation reporter, measures of protein for gain or loss-of-signal activity can be used to understand the signaling at the cellular-level. Furthermore, this assay endpoint can be referred to as a primary readout, because this assay has produced multiple assay endpoints where this one serves a signaling function. To generalize the intended target to other relatable targets, this assay endpoint is annotated to the cell morphology intended target family, where the subfamily is cell conformation.
# Cells were treated with dimethyl sulfoxide (DMSO) as a solvent control at a final concentration of 0.5% v/v or with compounds in DMSO with a resulting final DMSO concentration of 0.5% v/v. Compound treatment was done at concentrations of 0.39, 0.78, 1.56, 3.12, 6.24, 12.5, 25, 50, 100, and 200 uM in duplicate on each plate. Cells were treated with compounds for 1, 24, or 72 hr. Carbonyl […] m-chloro-phenylhydrazone (CCCP) and taxol were used as positive controls for mitochondrial function and cytoskeletal stability, respectively; DMSO served as the negative control for this experiment. Cells were fixed by the direct addition of 50 uL formaldehyde in Hank's Balanced Salt Solution (HBSS) to a final concentration of 3.7%. After incubation in the fixation medium for 30 min at room temperature (293-298 K), cells were rinsed twice with HBSS and treated with cell permeabilization buffer (16 uL of 0.5% Triton X-100) for 10 min at room temperature (293-298 K) before labeling. For mitochondrial membrane potential and mitochondrial measurements, pre-fixed cells were incubated with 50 uL of MitoTracker Red CMXRos (Invitrogen) at a concentration of 250 nM for 30 min before fixation. In the remaining cases, post-fixed cells were labeled by incubation with a multiplexed mixture of primary antibodies in HBSS for 60 min at room temperature (293-298 K) to detect immunoreactivity of c-Jun (1:500), phospho-histone H3 (1:100), phospho-histone H2A.x (1:200), p53 (1:400), alpha-tubulin (1:200) and Hoechst 33342 (2 ug/mL). Cells were labeled for multiplexed imaging on two separate plates: a) Hoechst 33342, MitoTracker Red, phospho-histone H3, and alpha-tubulin, and b) Hoechst 33342, phospho-histone H2A.x, and c-Jun. A final rinse with HBSS (50 uL) was performed before analysis. The primary and secondary antibodies for the proteins were phospho-histone H3 (rabbit anti-phospho-histone H3 and FITC-donkey anti-rabbit IgG), phospho-histone H2A.x (mouse anti-phospho-histone H2A.x and FITC-donkey anti-mouse IgG), c-Jun (rabbit anti-phospho-c-Jun and Cy3-donkey anti-rabbit IgG), p53 (sheep anti-p53 and Cy5-donkey anti-sheep IgG), alpha-tubulin (mouse anti-alpha-tubulin and Cy5-donkey anti-mouse IgG). These antibodies are available as the CellCiphr HepG2 assay kit (Millipore).Digital images of each well were captured using a Cellomics ArrayScan VTI (Thermo Scientific Cellomics) (0.8 NA objective, 0.63x optical coupler, and XF-93 filter set) at 20x magnification. The images were acquired using the autofocus feature of the ArrayScan instrument, which entails the following steps. First, the camera focuses on channel 1 (Hoechst 33342), where nuclei are identified. Second, a Z offset of 1 um is used for capturing mitochondria (MitoTracker Red). […]
row,Structure (SMILES),outcome
1,N#Cc1cc(Br)c(O)c(Br)c1,inactive
2,CCON=C(CC)C1=C(O)CC(c2c(C)cc(C)cc2C)CC1=O (stereo not given),inactive
3,CCCCC(CC)COC(=O)c1ccccc1C(=O)OCC(CC)CCCC (stereo not given),inactive
4,COC(=O)C=C(C)OP(=O)(OC)OC,inactive
5,COP(=S)(OC)Oc1nc(Cl)c(Cl)cc1Cl,inactive
6,OC(c1ccc(Cl)cc1)(c1cncnc1)c1ccccc1Cl (stereo not given),inactive
7,CN(C)C(=S)SSC(=S)N(C)C,inactive
8,CC(C)Oc1cc(-n2nc(C(C)(C)C)oc2=O)c(Cl)cc1Cl,inactive
9,Cc1cc(Cl)ccc1OCC(=O)O,inactive
10,O=C(Nc1ccccc1)Nc1ccnc(Cl)c1,inactive
11,CNC(=S)S,inactive
12,COc1cnc(OC)n2nc(NS(=O)(=O)c3c(OCC(F)F)cccc3C(F)(F)F)nc12,inactive
13,COc1nc(C)nc(NC(=O)NS(=O)(=O)c2ccccc2CCC(F)(F)F)n1,inactive
14,CNC(=O)ON=CC(C)(C)SC,inactive
15,CCCCOC(=O)c1ccccc1C(=O)OCCCC,inactive
16,CC1COC(Cn2cncn2)(c2ccc(Oc3ccc(Cl)cc3)cc2Cl)O1 (stereo not given),inactive
17,CO/C=C(/C(=O)OC)c1ccccc1Oc1cc(Oc2ccccc2C#N)ncn1,inactive
18,COP(N)(=O)SC (stereo not given),inactive
19,C=CCC1=C(C)[C@@H](OC(=O)[C@@H]2[C@@H](C=C(C)C)C2(C)C)CC1=O,inactive
20,N#CC(CCc1ccc(Cl)cc1)(Cn1cncn1)c1ccccc1 (stereo not given),inactive

row,Structure (SMILES),outcome
1,C=CCC1=C(C)C(OC(=O)C2C(C=C(C)C)C2(C)C)CC1=O (stereo not given),inactive
2,O=C(O)COc1nc(Cl)c(Cl)cc1Cl,inactive
3,COc1nc(C)nc(NC(=O)NS(=O)(=O)c2ccccc2Cl)n1,inactive
4,CC1=C(C(=O)Nc2ccccc2)SCCO1,inactive
5,CCOC(=O)CC(SP(=S)(OC)OC)C(=O)OCC (stereo not given),inactive
6,CCNc1nc(Cl)nc(NC(C)C)n1,inactive
7,Oc1ccccc1-c1ccccc1,inactive
8,O=C(O)c1nc(Cl)ccc1Cl,inactive
9,C=CC1(C)OC(=O)N(c2cc(Cl)cc(Cl)c2)C1=O (stereo not given),inactive
10,Cc1c(F)c(F)c(COC(=O)C2C(/C=C(\Cl)C(F)(F)F)C2(C)C)c(F)c1F (stereo not given),inactive
11,CCCCNC(=O)n1c(NC(=O)OC)nc2ccccc21,inactive
12,CCc1nn(C)c(C(=O)NCc2ccc(C(C)(C)C)cc2)c1Cl,inactive
13,COc1nc(NC(C)C)nc(NC(C)C)n1,inactive
14,CCCN(CCC)c1c([N+](=O)[O-])cc(S(N)(=O)=O)cc1[N+](=O)[O-],inactive
15,Cc1ccc(-c2c(Cl)nc(C#N)n2S(=O)(=O)N(C)C)cc1,inactive
16,CS/C(C)=N/OC(=O)N(C)SN(C)C(=O)O/N=C(\C)SC,inactive
17,CCOC(=O)C(Cl)Cc1cc(-n2nc(C)n(C(F)F)c2=O)c(F)cc1Cl (stereo not given),inactive
18,C#CCOS(=O)OC1CCCCC1Oc1ccc(C(C)(C)C)cc1 (stereo not given),inactive
19,CCOP(=S)(OCC)SCn1c(=O)oc2cc(Cl)ccc21,inactive
20,CCCCNC(=O)OCC#CI,inactive
